High-throughput results as filed in PubChem.
POLI inh: qHTS for Inhibitors of Polymerase Iota | AID 588590, 2011 | Potency, µM (titrated, usually from 115 µM), for inactives: at the top dose activity, negative = inhibition, hits mostly inhibitors | Pol iota fluorescent replication assay, 10 min | DNA polymerase iota (Homo sapiens), Q9UNA4 | actives 1% (n = 390,000)
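Fluorescent replication assay read twice, at 0 min and 10 min after adding 50 nM (final) substrate. Enzyme (10 nM) and compounds were first incubated 15 min at room temperature; enzyme-free buffer wells were negative controls.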
POLB inh: qHTS Assay for Inhibitors of DNA Polymerase Beta; P06746; Pol beta primer extension/strand displacement, fluorescence kinetic; Potency, µM (series often up to 114 µM), without a hit: at the top dose activity change, negative = inhibition, most hits filed as inhibitors; AID 485314, 2010; actives 1.3% (n = 340,000); further: on the % scale 0 is the no-effect control and ±100 the full control effect
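Reaction started by 50 nM substrate onto compound-treated Pol beta (10 nM, 15 min preincubation, room temperature); plates read at 0 min and 10 min. Normalized concentration-effect data fitted by four-parameter Hill equation.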
APE1 inh-1: qHTS Assay for Inhibitors of the Human Apurinic/apyrimidinic Endonuclease 1 (APE1) | Potency, µM (titrated, usually from 65.8 µM), for inactives: at the top dose activity change, negative = inhibition, usual class: inhibitors | AID 2517, 2012 | actives 0.35% (n = 350,000) | DNA repair nuclease/redox regulator APEX1 (Homo sapiens), P27695 | recombinant APE1, TAMRA/BHQ-2 abasic DNA cleavage fluorescence;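 further: plate controls were vehicle for no effect and reference inhibitor for full effect; nearly all actives have a fitted effect of over 55% in size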
Target sequence (P27695 whole entry, looked up): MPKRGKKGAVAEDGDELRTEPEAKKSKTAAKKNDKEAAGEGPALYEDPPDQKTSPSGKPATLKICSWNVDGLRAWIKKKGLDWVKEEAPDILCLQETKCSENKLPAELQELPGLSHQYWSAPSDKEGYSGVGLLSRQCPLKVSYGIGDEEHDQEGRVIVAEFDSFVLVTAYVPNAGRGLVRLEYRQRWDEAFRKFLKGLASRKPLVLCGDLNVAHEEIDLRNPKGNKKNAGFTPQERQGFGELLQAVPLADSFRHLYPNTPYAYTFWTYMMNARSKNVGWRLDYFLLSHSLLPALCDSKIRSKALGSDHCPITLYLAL
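Endonuclease cleavage of a quenched abasic-site DNA duplex (50 nM) by APE1 (0.75 nM) was tracked by TAMRA dequenching. Compounds were preincubated with enzyme 15 min at room temperature; data normalized to buffer-only and DMSO wells plus NSC13755 control.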
GLS inh: qHTS for Inhibitors of Glutaminase (GLS). AID 624170, 2012. actives 0.21% (n = 410,000). Potency, µM (doses to about 45.5 µM), for the others: at the top dose activity change, negative = inhibition, most hits filed as inhibitors. GLS enzymatic activity, qHTS titration. Glutaminase kidney isoform, mitochondrial (Homo sapiens), O94925; further: on the % scale 0 is the no-effect control and ±100 the full control effect
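Compounds were pin-transferred onto hKGA, after which L-glutamine (1 mM solution) and a detection mix of glutamate oxidase, HRP and Amplex Red were added. Initial and 30 min RT fluorescence reads were collected.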
Pol kappa inh: qHTS for Inhibitors of Polymerase Kappa. Potency, µM (highest dose often 107 µM), inactives show at the highest dose activity, negative = inhibition, most hits filed as inhibitors. AID 588579, 2011. purified Pol kappa, fluorescent DNA synthesis assay, 10 min. actives 0.53% (n = 400,000); further: on the % scale 0 is the no-effect control and ±100 the full control effect
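Enzyme at 10 nM met test compounds for 15 min at room temperature. Substrate addition (50 nM final) began the reaction, which was monitored by fluorescence at 0 and 10 min.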
Pol eta inh: qHTS for Inhibitors of Polymerase Eta. AID 588591, 2011. recombinant Pol eta, fluorescent DNA replication assay. actives 1.2% (n = 390,000). Potency, µM (top dose mostly 114 µM), inactives show at the highest dose activity change, negative = inhibition, hits mostly inhibitors; further: on the % scale 0 is the no-effect control and ±100 the full control effect
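Pol eta at 10 nM preincubated with compounds 15 min at room temperature; reaction started with fluorescent substrate (50 nM final) and read kinetically at 0 and 10 min.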
DNA dye displace: Counterscreen for APE1 Inhibitors: Fluorescent Dye Displacement Assay | shares compounds with APE1 inh-1 | DNA fluorescent dye displacement counterscreen, fluorescence | Potency, µM (titrated, usually from 28.5 µM), for inactives: at the highest dose activity change, negative = inhibition, most hits filed as inhibitors | actives 7% (n = 480);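 further: loss of thiazole orange fluorescence as the dye is displaced from duplex DNA; 0% = ThO with dsDNA and no compound and -100% = ThO without dsDNA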
Endo IV inh: Counterscreen for APE1 Inhibitors: qHTS Assay for Inhibitors of Endonuclease IV; AID 2565, 2010; Potency, µM (doses to about 27.1 µM), for the others: at the highest dose activity change, negative = inhibition, actives largely listed as inhibitors; actives 4% (n = 560); shares compounds with APE1 inh-1; E. coli Endo IV, fluorogenic AP-site DNA cleavage;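 further: plate controls were uninhibited enzyme wells for no effect and no enzyme buffer wells for full effect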
APE1 inh-2: Confirmation qHTS Assay for Inhibitors of the Human Apurinic/apyrimidinic Endonuclease 1 (APE1). actives 44% (n = 750). purified APE1, fluorogenic abasic-site DNA cleavage. shares compounds with APE1 inh-1. Potency, µM (series often up to 57.1 µM), for the others: at the highest dose activity change, negative = inhibition, usual class: inhibitors; further: on the % scale 0 is the no-effect control and ±100 the full control effect; nearly all actives have a fitted effect of over 30% in size
APE1 FP: qHTS FP-Based Assay for Inhibitors of the Human Apurinic/apyrimidinic Endonuclease 1 (APE1) | actives 7% (n = 480) | Potency, µM (top dose mostly 28.5 µM), for the others: at the top dose activity, negative = inhibition, usual class: inhibitors | APE1 binding to TAMRA-labelled double-stranded DNA, fluorescence polarization displacement | shares compounds with APE1 inh-1; further: on the % scale 0 is the no-effect control and ±100 the full control effect
Active calls of the source: *; ? = inconclusive; / = no result shown; ! = not confirmed by another sample; [ ] = dose if it differs, or a comment. Compounds with a hit are over-represented: about 2.4% of the library has one in this group of screens. The call rests on the fitted dose curve; in most records, active means well fitted curve in the direction sought with a large enough effect; inconclusive means small, poorly fitted or top-dose-only effect, or another doubt; inactive means no such curve, though single readings can be large; an effect the other way counts as inactive or inconclusive. Potency means the concentration at half of the fitted maximal effect.

SMILES	POLI inh	POLB inh	APE1 inh-1	GLS inh	Pol kappa inh	Pol eta inh	Endo IV inh	APE1 inh-2	others
O=c1c2ccccc2nc(-c2ccccc2Cl)n1-c1ccc(O)cc1	143%	5%	8%	-5%	1%	5%	/	/
CCOc1ccc(CN2C(=O)c3ccccc3Sc3ccc(C(=O)N4CCC5(CC4)OCCO5)cc32)cc1	-5%	0%	/	-6%	-6%	-17%	/	/
CCc1nnc(NC(=O)CSc2ccc(-c3ccco3)nn2)s1	14%	14µM*	?	-2%	1%	-20%	/	?
[O]=[Sb]([OH])([OH])[c]1ccccc1	20µM*	/	/	/	25µM*	/	/	/
COc1cccc(-c2nc(CS(=O)CC(=O)N3CCC4(CC3)OCCO4)c(C)o2)c1 (centres undefined)	19%	8%	0%	-1%	3%	-4%	/	/
C[C@H](N)[C@H](O)c1ccc(O)c(O)c1	/	/	0.79µM*	/	0.75µM*	/	27%	6%[24.4 µM]	DNA dye displace=3%;APE1 FP=-16%
CC1CCCC(C2(O)C(=O)Nc3ccccc32)C1=O (centres undefined)	-6%	3%	14%	4%	-7%	?	/	/
COc1ccc2c(c1OC)C(=O)OC2c1c(O)n(C2CCCCC2)c(=O)[nH]c1=O (centres undefined)	25µM*	17%	-5%	12%	-22%	-10%	/	/
O=c1c2ccccc2nc(/C=C/c2cccnc2)n1Cc1ccccc1	2.8µM*	39%	?	?	-9%	?	/	28µM*
CN(C)C(=O)Oc1ccc2c(c1)O/C(=C\c1ccc(Cl)cc1)C2=O	-14%	?	19%	-12%	6%	-4%	/	/
CC1Cc2ccccc2N1NC(=O)c1ccc(Cl)c(S(N)(=O)=O)c1 (centres undefined)	?	-1%	2.2µM*!	6%	?	-8%	18%[57.1 µM]	-10%	DNA dye displace=1%[57.1 µM];APE1 FP=8%[57.1 µM]
CN1CCc2cc(O)cc3c2[C@H]1Cc1ccc(O)c(O)c1-3	-20%	/	/	-2%	-6%[60.1 µM]	5%	/	/
O=C1NC(=O)N(Cc2ccccc2Cl)C(=O)/C1=C/N1CCOCC1	10%	-19%	-2%	?	0%	-6%	/	/
O=C(Cc1ccccc1)OCc1ccccc1	6%	/	4%	-2%	0%	-10%	/	/
CCCN1CCc2cccc3c2C1Cc1ccc(O)c(O)c1-3 (centres undefined)	?	-1%[57.1 µM]	0%	/	-1%[19.4 µM]	-8%[57.1 µM]	-2%[57.1 µM]	-24%
N#CC(=Cc1ccc(O)c(O)c1)C(N)=S	6.3µM*	2.8µM*	?	/	/	3.2µM*	-8%[57.1 µM]	-25%
O=C1/C(=C/c2ccccc2Cl)N2CCC1CC2	7%	2%	-1%	-11%	4%	-21%	/	/
NCC(O)c1cc(O)c(O)cc1F (centres undefined)	28µM*	-12%[57.1 µM]	1.1µM*!	-3%	?	-11%	-2%[57.1 µM]	-20%
C=CCn1c(O)c(/C(CC)=N/NC(=S)Nc2ccccc2)c(=O)[nH]c1=O	-20%	11%	?	-12%	-10%	-6%	/	?
Cc1cccc(-n2c(O)c(/C=C/C=Nc3ccccc3)c(=O)[nH]c2=O)c1	13%	19%	13%	10%	-16%	-8%	/	/
COc1ccc(OC)c(NC(=O)Cn2cc(C(=O)c3ccccc3)c3ccccc32)c1	4%	1%	/	0%	-26%	-21%	/	/
CCn1cc(C(=O)O)c(=O)c2cc3c(cc21)OCO3	?	0%	2%	7%	1%[60.1 µM]	-10%[57.1 µM]	3%[57.1 µM]	-12%
CC(C)NC(C)Cc1ccc(I)cc1 (centres undefined)	-11%	-6%[57.1 µM]	8%	-7%	1%[60.1 µM]	-7%	-5%[57.1 µM]	-19%
Oc1cc(O)c2c(c1)OC(c1cc(O)c(O)c(O)c1)C(O)C2 (centres undefined)	/	/	10µM*	/	4µM*	/	16%[57.1 µM]	5µM*
CCCc1cc(=O)oc2cc(OCc3ccc(C(=O)O)o3)ccc12	113%	71µM*	-30%	82%	-16%	?	/	/
SMILES	POLI inh	POLB inh	APE1 inh-1	GLS inh	Pol kappa inh	Pol eta inh	Endo IV inh	APE1 inh-2	others
C[C@@H](N)[C@@H](O)c1ccc(O)c(O)c1	/	/	/	?	1µM*	/	53%[57.1 µM]	2%	DNA dye displace=5%[57.1 µM];APE1 FP=-2%[57.1 µM]
CC(C)CC(=O)Nc1ccc(C(=O)Cn2c(=O)oc3ccccc32)cc1	?	20µM*	?	-3%	-7%	0%	-4%	?	DNA dye displace=-8%;APE1 FP=4%
Cc1c2ccncc2c(C)c2c1[nH]c1ccccc12	14µM*!	4µM*	?	5%	?	?	1µM*	?
Nc1ccc2ccc3cccc[n+]3c2c1	3%	4%	-14%	-10%	-26%	?	/	/
CN(C)C1CCc2[nH]c3c(F)cc(F)cc3c2C1 (centres undefined)	/	/	/	14%	/	-18%	/	/
Cc1cc(C(=O)OC(C)C(=O)Nc2ccccc2)c(C)n1C1CC1 (centres undefined)	/	/	/	-8%	/	-8%	/	/
Cc1ccccc1N	1%	/	-8%	18%	3%	-16%	/	/
O=S1(=O)CCN(CCc2c[nH]c3ccccc23)CC1	-21%	11%	0%	7%	10%	-7%	/	/
O=C(NC(=S)N1CC1)c1ccccc1	/	/	/	4%	/	-2%	/	/
